# Screens as filed in PubChem.
# Vif imaging = HIV Vif inhibition; HEK293T cells, Vif self-association by quenched fluorescence, imaging, 24 h; inhibition, % at 7.49 µM; actives 0.35% (n = 340,000); in the data active = inhibition above about 50%, passing the limit was not always enough
# SMARCA2 activ = SMARCA2 function activation, primary screen. AID 652017. actives 1% (n = 370,000). MG213 cells, MMTV-luciferase reporter, dexamethasone, overnight. activation, % at 9.1 µM; in the data active = activation above about 7.8%;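 also: 0% = vehicle wells and 100% = reference activator wells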
# NadD block = NadD (S. aureus) enzyme inhibition. purified NadD enzyme, colorimetric absorbance read-out. inhibition, % at 20 µM. actives 0.78% (n = 360,000). AID 602399; in the data active = inhibition above about 26%
# esBAF inh = blocks esBAF chromatin remodeling in mouse ES cells | Bmi1-luciferase knock-in reporter, 24 h; 100% = twice the neutral-well signal | reporter increase, % at 12.5 µM | actives 2% (n = 350,000) | AID 602393; in the data active = activation above about 40%;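 also: 0% = median of the plate's neutral control wells and 100% = double that signal; a rise in the Bmi1 reporter signal indicates esBAF inhibition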
# GRIN3A LBD mod = modulates the human NR3A ligand-binding domain; AID 1259313; Tm shift relative to glycine control, % at 25 µM; NR3A LBD differential scanning fluorimetry, Tm shift; 0% = protein alone, 100% = glycine-bound protein; actives 2.5% (n = 340,000);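 active = melting temperature shift of at least 10% of the positive control shift, at one fixed dose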
# SKN-1 block = C. elegans SKN-1 inhibition; inhibition, % at 21.8 µM; C. elegans VP596 Pgst-4::GFP/RFP ratio, acrylamide-induced, 24 h; AID 624304; actives 0.49% (n = 360,000);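 active = interference check ratio from 0.5 to 1.5 plus GFP to RFP signal ratio inhibition reaching or exceeding a fixed threshold, cut at about 30% in these data, passing the limit was not always enough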
# * marks the source's active call; other numbers are inactive results; i = inactive; ? = inconclusive; / = no result given. Hits are enriched below; roughly 5.2% of the tested compounds scored in any of these assays.
SMILES,Vif imaging,SMARCA2 activ,NadD block,esBAF inh,GRIN3A LBD mod,SKN-1 block
COc1ccc(NC(=O)CCCn2c(=O)oc3ccccc32)cc1Cl,2,7.8*,3,/,-6,-1
COc1ccc(-c2csc(-n3ncc(C(=O)O)c3C(F)(F)F)n2)cc1,1,6,-9,?,3,0
O=C(COC(=O)COc1ccc(Cl)cc1Br)NC1CCCCCC1,59*,-2,-1,-8,-10,-14
CC1CN(c2ccc(C(F)(F)F)cc2[N+](=O)[O-])CCN1S(C)(=O)=O (stereo not given),-7,2,-5,1,14*,0
C/C=C/c1cnc2c(c1)C(=O)N([C@@H](C)CO)C[C@@H](C)[C@@H](CN(C)Cc1cccc(C(=O)O)c1)O2,/,/,/,-2,/,/
Clc1ccc(OCc2noc(-c3ccsc3)n2)c(Cl)c1,4,7,-7,64*,-2,74*
C/C(=N/N=C(/C)c1cccs1)c1cccs1,-2,2,2,48*,3,43
COc1cccc(S(=O)(=O)N(C)C[C@@H]2Oc3ncc(/C=C/c4ccccc4)cc3C(=O)N([C@H](C)CO)C[C@@H]2C)c1,/,/,/,-3,/,/
O=S(=O)(c1cccc(-c2nc3n(n2)Cc2ccccc2-3)c1)N1CCCC1,-5,1,3,9,13*,8
COc1ccccc1-c1nnc(-c2ccc(N3CCOCC3)cc2)o1,/,2,-2,/,0,-2
CNc1ccc(/C=C(\CCC(=O)O)c2nc3ccccc3s2)cc1[N+](=O)[O-],8,1,13,/,25*,9
Cc1ccc(S(=O)(=O)Nc2ccc3c(c2)C(=O)N([C@@H](C)CO)C[C@H](C)[C@@H](CN(C)Cc2ccc(C(=O)O)cc2)O3)cc1,/,/,/,2,/,/
O=S1(=O)CC(c2ccccc2)=NN=C(c2ccccc2)C1,0,2,0,/,/,36*
CN(C)S(=O)(=O)c1cccc(NC(=O)c2cccc(NS(=O)(=O)c3ccccc3)c2)c1,?,-6,-8,2,3,19
Oc1ccccc1-c1nnc(COc2ccccc2)o1,3,0,-3,?,2,-1
COc1ccc(C(=O)/C=C/c2ccc(N(C)C)cc2)c(OC)c1,i,0,-4,/,1,-7
C[C@H]1CCCCO[C@H](CN(C)S(=O)(=O)c2ccc(Cl)cc2)[C@@H](C)CN([C@@H](C)CO)C(=O)c2cc(NS(=O)(=O)c3cn(C)cn3)ccc2O1,/,/,/,2,/,/
O=C(COc1ccc(F)cc1)c1ccc2c(c1)CCCC2,-3,-3,-9,42*,0,-9
CCOC(=O)C1=C(CC)Nc2ccccc2N=C1NC(=O)c1cc(S(=O)(=O)N2CCOCC2)ccc1C,-2,-1,1,7,1,13
CCOC(=O)c1cc(-c2ccccc2)sc1NC(=S)Nc1cc(C)ccn1,169*,-1,20,-7,-1,-23
O=[N+]([O-])c1ccc2[nH]c(O)c(N=Nc3ccc(F)cc3)c2c1,-12,-2,13,-5,0,23
COc1ccc(NC(=S)NCc2ccc(S(N)(=O)=O)cc2)cc1OC,3,-2,5,0,-4,2
Cc1ccc(-n2nnc(-c3cc4ccccc4n3C)n2)cc1,2,6,7,58*,-1,0
O=C(COc1ccc(Cl)cc1Br)Nc1ccncc1,-1,-1,-7,79*,1,-7
c1csc(-c2nc3ccccc3[nH]2)c1,/,3,1,46*,-8,15
SMILES,Vif imaging,SMARCA2 activ,NadD block,esBAF inh,GRIN3A LBD mod,SKN-1 block
CC(C)=CCc1c(O)c(CC=C(C)C)c2c(c1O)C(=O)CC(c1ccc(O)cc1)O2 (stereo not given),-26,1,12,16,15*,1
O=C(CNC(=O)c1ccco1)OCC(=O)c1cccc2ccccc12,2,0,0,-1,0,-4
Cc1cc(N)n2nc(-c3ccccc3)cc2n1,-8,6,-3,/,-22,9
CN(C(=O)CSc1ccc2c(c1)OCCO2)c1ccccc1,-3,1,0,60*,-1,-13
C[C@H](CO)N1C[C@H](C)[C@H](CN(C)Cc2ccc(C(=O)O)cc2)Oc2c(NS(C)(=O)=O)cccc2C1=O,/,/,/,0,/,/
O=C1c2ccc(Cl)cc2S(=O)(=O)c2cccc(C(=O)N3CCN(c4ncc(Br)cn4)CC3)c21,-2,0,12,0,1,3
Cn1c(CNc2ccc(Br)cc2)nc2ccccc21,-5,3,-5,/,-2,12
COc1ccc(NC(=O)Nc2cccc3c2O[C@@H](CN(C)C(=O)Nc2ccc(C(F)(F)F)cc2)[C@@H](C)CN([C@H](C)CO)C3=O)cc1,/,/,/,-3,/,/
CCOc1cc(NC(=O)c2ccco2)c(OCC)cc1NC(=O)CCc1ccccc1OC,3,1,-8,-1,15*,39*
O=C(Nc1ccc(NC(=O)c2cccs2)cc1)c1cccs1,-2,4,7,53*,22*,-1
CC(/C=N/N1CCN(c2ccccc2)CC1)=C\c1ccccc1,-1,/,5,/,1,4
O=C(NCc1ccccn1)c1cc(-c2ccc(-c3ccccc3)cc2)nc2ccccc12,-14,2,9,45*,-4,9
Oc1cc(OCc2ccccc2)ccc1-c1[nH]ncc1-c1ccccc1,-1,-4,2,0,17*,-9
COc1ccc(C(=O)c2c3ccccc3[n+]([O-])n2CCC(N)=O)cc1,-3,3,3,47*,-2,3
CSc1ccc(/C=N/NC(=O)CNc2ccc3ccccc3c2)cc1,11,1,5,/,21*,14
CC(C(=O)N1CCCCC1)n1sc2ccccc2c1=O (stereo not given),3,6,17,50*,0,2
C(=N\N1CCN(c2ccccn2)CC1)/c1cccc2ccccc12,1,-2,6,/,-3,2
COc1ccc(C2OCC(C)(C)CO2)cc1OC,1,2,-4,-6,-3,-2
CC1CCCN(c2nc(-c3cccnc3)nc3scc(-c4ccccc4)c23)C1 (stereo not given),-16,1,10,/,12*,11
Cc1ccc(-c2nn3c(C)nnc3c3ccccc23)cc1S(=O)(=O)NCCN1CCOCC1,12,3,-4,11,0,9
Cc1cc(-c2ccccc2)nc(N/N=C/c2ccccc2)n1,0,1,7,17,1,4
COc1ccc(S(=O)(=O)Nc2ccc3c(c2)C(=O)N([C@H](C)CO)C[C@@H](C)[C@@H](CN(C)Cc2ccc(C(F)(F)F)cc2)OCCCC[C@H](C)O3)cc1,/,/,/,0,/,/
O=C(OCC(=O)C12CC3CC(CC(C3)C1)C2)c1ccc(O)cc1,9,2,-15,33,1,-12
O=C(C[C@@H]1C[C@@H]2c3cc(NC(=O)c4cccnc4)ccc3O[C@@H]2[C@H](CO)O1)NCCN1CCCCC1,/,/,/,4,/,/
